# Results published in PubChem BioAssay (NCI).
# This is part of a sample that, as a whole, favours compounds with a hit. Of some 83,000 tested, about 20% had one in any assay.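 Single-concentration screen, 48 h exposure, 96-well plates. Endpoint: percent growth. Below 10 = active.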 Unmarked numbers belong to inactive results. Activity calls are given as the source filed them.
# System: MDA-MB-468 breast
# Assay: NCI-60 one-dose screen, 48 h (100 = growth as untreated, 0 = no growth, -100 = all killed)
# Conditions: 10 µM unless noted
row,Compound,growth
1,C[C@]12O[C@H](C[C@]1(O)CO)n1c3ccccc3c3c4c(c5c6ccccc6n2c5c31)CNC4=O,-47.5% (active)
2,COc1ccc(-n2nc(C(=O)Nc3ccc(F)cc3)nc2-c2cc(OC)c(OC)c(OC)c2)cc1,91.9%
3,CCCCNC(=O)Oc1ccc(/C(=C(/CC)Cc2ccccc2)c2ccc(OCCCN(C)C)cc2)cc1,72.9%
4,CCOC(=O)C1=C(C)N=C2Sc3cccc(OC)c3N2[C@H]1c1ccccn1,108%
5,CCOC(=O)c1cc(C(=O)c2cc(OC)c(OC)c(OC)c2)n2c1ccc1ccccc12,1.54% (active)
